Results: PubChem BioAssay (Tox21)
Inconclusive results are not listed. Entries that show only a call come without a potency. A number with no mark means an inactive call. Active and inactive are the calls of the source. Calls follow the shape of the dose curve; as a rule, active = well fitted cell-killing curve with a large enough effect in the repeat runs; inconclusive = weak or mixed curves, or effect the other way; inactive = flat fitted curve, though single readings scatter.

assay: qHTS RealTime-Glo MT Cell Viability Assay in HepG2 cells - 0 hour (AID 1224889); settings: RealTime-Glo luminescence; series mostly up to 76.8 µM; also: nearly all actives have a fitted effect of over 50% in size
Text: U.S. Tox21 Program National Center for Advancing Translational Sciences [NCATS] NIH Chemical Genomics Center [NCGC] U.S. Environmental Protection Agency [EPA] National Institutes of Environmental Health Sciences [NIEHS] National Toxicology Program [NTP] U.S. Food and Drug Administration [FDA] Tox21 Assay Overview: Measure of cell viability is critical in the cell-base assay. Analysis of cell viability is necessary for the characterization of cell responses to cytotoxic drugs and environmental stress. A RealTime-Glo MT Cell Viability Assay to monitor cell viability in real time of continues cell culture during 40 hours of compound treatment was used to screen Tox21 10K library compounds in HepG2 cells. The RealTime-Glo MT Cell Viability Assay is a nonlytic, homogeneous, bioluminescent method to measure cell viability in real time using a simple, plate-based method. The assay involves adding NanoLuc luciferase and a cell-permeant prosubstrate to cells in culture. Viable cells reduce the proprietary prosubstrate to generate a substrate for NanoLuc luciferase. This substrate diffuses from cells into the surrounding culture medium, where it is rapidly used by the NanoLuc Enzyme to produce a luminescent signal. The signal correlates with the number of viable cells, making the assay well suited for cytotoxicity studies.
Tox21 Assay Protocol Summary: The mixture of HepG2 cell suspension and reagents were dispensed at 600cells/6 ul/well in 1536-well tissue culture treated black solid bottom plates using a Multidrop dispenser. After the assay plates were incubated at a 37 C/5% CO2 incubator for 5 hours, 23 nL of compounds dissolved in DMSO, positive and negative controls was transferred to the assay plate by a pintool work station. The plates were incubated at 37 C for 40 hours. The luminescence intensity were measured at 0h, 8h, 16h, 24h, 32h and 40h time points using ViewLux plate reader during compound treatment.

| Compound | Potency | activity change, negative = cytotoxicity |
| --- | --- | --- |
| CCCC[O][Al]([O]CCCC)[O]CCCC | inactive | – |
| O=C(O)CCC(=O)Nc1ccc(S(=O)(=O)Nc2nccs2)cc1 | inactive | – |
| CCCc1ccc(O)c(OC)c1 | inactive | – |
| N#Cc1cc(NC(=O)C(=O)O)c(Cl)c(NC(=O)C(=O)O)c1 | inactive | – |
| CN(C)CCc1c[nH]c2ccc(CS(=O)(=O)N3CCCC3)cc12 | inactive | – |
| O=S(=O)(O)c1cc(I)c(O)c2ncccc12 | inactive | – |
| CC1(C)CC(N)CC(C)(C)N1 | inactive | – |
| N[C@H]1C(O)O[C@H](CO)[C@@H](O)[C@@H]1O (stereo not given in full) | inactive | – |
| CCCCOCCCC | inactive | – |
| CCNC(=O)C(C)OC(=O)Nc1ccccc1 (stereo not given) | inactive | – |
| NNC(=O)CCCCC(=O)NN | inactive | – |
| CCCCCCCCCCCBr | inactive | – |
| Cc1ccc2ccccc2n1 | inactive | – |
| CC(C)(C)OC=O | inactive | – |
| O=C1Nc2ccccc2C1=O | inactive | – |
| CCC(=O)OCCOc1ccccc1 | inactive | – |
| C=COCCCCO | inactive | – |
| CC(CC(=O)Cl)CC(C)(C)C (stereo not given) | inactive | – |
| CNC(=O)c1c(I)c(NC(C)=O)c(I)c(C(=O)O)c1I | inactive | – |
| C=CCON/C(CCC)=C1\C(=O)CC(C)(C)C(C(=O)OC)=C1O | inactive | – |

| Compound | Potency | activity change, negative = cytotoxicity |
| --- | --- | --- |
| N=C(N)N1CCc2ccccc2C1 | – | -7.09% [at 6.97 µM] |
| CCCCN=C(N)N=C(N)N | inactive | – |
| CCOCCOCCOC(C)=O | inactive | – |
| CCCCCCCCCCCCCC(=O)OCC | inactive | – |
| NC[C@H]1O[C@H](O[C@H]2[C@H](O)[C@@H](O[C@H]3O[C@H](CO)[C@@H](O)[C@H](N)[C@H]3O)[C@H](N)C[C@@H]2N)[C@H](N)[C@@H](O)[C@@H]1O | – | 5.28% [at 15.8 µM] |
| CCOc1ccccc1OCCN[C@H](C)Cc1ccc(OC)c(S(N)(=O)=O)c1 | inactive | – |
| CCc1ncc(C)[nH]1 | inactive | – |
| CCOC(=O)COc1ccc2c(C)c(CCN(CC)CC)c(=O)oc2c1Cl | inactive | – |
| CC(=O)Nc1ccc(OCCOCCOc2ccc(NC(C)=O)cc2)cc1 | inactive | – |
| C[C@@H]1CC[C@@]2(OC1)O[C@H]1C[C@H]3[C@@H]4CC[C@H]5C[C@@H](O)CC[C@]5(C)[C@H]4CC(=O)[C@]3(C)[C@H]1[C@@H]2C | – | 5.89% [at 6.97 µM] |
| COC(=O)C(c1ccccc1Cl)N1CCc2sccc2C1 (stereo not given) | inactive | – |
| CC(=O)SCC(CC(=O)c1ccc(C)cc1)C(=O)O (stereo not given) | inactive | – |
| O=C(O)Cc1c(Cl)ccc(Cl)c1Cl | inactive | – |
| CCc1ccc(CC)cc1 | inactive | – |
| CCN(CC)CC(=O)Oc1ccc(NC(C)=O)cc1 | inactive | – |
| C/C(=N\O)c1ccc(OCC(=O)N2CCCCC2)cc1 | inactive | – |
| CCO[Si](CC(C)C)(OCC)OCC | inactive | – |
| Nc1nc(Cl)cc(Cl)n1 | inactive | – |
| Cc1cc(C)c(C)c(C)c1 | inactive | – |
| C=CCN(CC=C)CC=C | inactive | – |
